Laboratory results: PubChem BioAssay (NCI)
Compounds without any hit were thinned out: in the full panel of roughly 79,000, 15% have a hit. No stated cut-off is given here; in the data, active means growth inhibition above about 70%; inactive means the rest.

Legend:
[1] = NCI Yeast Anticancer Drug Screen. Data for the rad50 strain (AID 155);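 further: 0% = growth of vehicle-only cultures of the same strain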; conditions: S. cerevisiae rad50 strain growth inhibition; at 50.0 µM; hits give high values
Outline: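 Vehicle-treated cultures provide the reference for the growth inhibition reported for compound-exposed, repair-deficient yeast.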

[2] = NCI Yeast Anticancer Drug Screen. Data for the mec2-1 strain (AID 157); conditions: S. cerevisiae mec2-1 strain, at 50.0 µM, hits give high values
Outline: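 Strain: mec2-1 (DNA repair/cell cycle alteration). Compound exposure, then growth measured; inhibition expressed relative to vehicle.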

[3] = NCI Yeast Anticancer Drug Screen. Data for the sgs1 mgt1 strain (AID 161);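 further: 0% = growth of cultures given vehicle only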; conditions: S. cerevisiae sgs1 mgt1 strain, at 50.0 µM, hits give high values
Outline: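 Test agents were incubated with a DNA-repair-mutant yeast strain. Growth was then read and compared against vehicle-treated controls.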

[4] = NCI Yeast Anticancer Drug Screen. Data for the cln2 rad14 strain (AID 165);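 further: 0% = growth equal to vehicle treated cultures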; conditions: S. cerevisiae cln2 rad14 strain, at 50.0 µM, hits give high values
Outline: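 Compounds are applied to the cln2 rad14 yeast strain, and growth is then compared with that of vehicle-treated cultures to give inhibition.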

[5] = NCI Yeast Anticancer Drug Screen. Data for the bub3 strain (AID 167); conditions: S. cerevisiae bub3 mutant strain, at 50.0 µM, hits give high values
Outline: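 Mutant yeast screening strain plus compound; vehicle-treated cultures serve as the 0% inhibition reference.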

[6] = NCI Yeast Anticancer Drug Screen. Data for the mlh1 rad18 strain (AID 175); conditions: S. cerevisiae mlh1 rad18 strain growth inhibition; at 50.0 µM; hits give high values
Outline: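 Read-out is yeast growth inhibition, calculated against vehicle-only controls. The compound was applied to a strain engineered with DNA damage repair alterations.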

Measured: growth inhibition

O=C(O)C1(Nc2ccc(Cl)cc2)CCCC1
inactive: [1] 14.3% | [2] -6.75% | [3] -12.6% | [4] -1.45% | [5] 9.65% | [6] 11.6%

Cc1ccc(N=NC2=C3Sc4ccccc4N=C2N(c2ccc(Br)cc2)C(=S)N3c2ccc(Cl)cc2)cc1
inactive: [1] -8.6% | [2] -3.35% | [3] -21.4% | [4] 18.9% | [5] -3.4% | [6] 1.05%

COc1cc(NCCCCCCN(C)C)c2ncccc2c1
inactive: [1] -17.4% | [2] -21.2% | [3] -3.1% | [4] -19.4% | [5] 5.8% | [6] -14.8%

CCc1cnc(N)nc1N
inactive: [1] -0.6% | [2] 4.75% | [3] 5.85% | [4] 1.95% | [5] 0.95% | [6] 0.65%

CCOC(=O)/C(C#N)=N/Nc1ccc(S(=O)(=O)NC(C)=O)cc1
inactive: [1] -16.6% | [2] -10.5% | [3] 5.8% | [4] 11.5% | [5] -2.95% | [6] -4.4%

Nc1ccc2cccc(N)c2n1
inactive: [1] 34.5% | [2] 12.2% | [3] 8.85% | [4] 5.9% | [5] -5.65% | [6] -0.55%

O=C(Nc1ccc(C(F)(F)F)cc1[N+](=O)[O-])C(=O)C1NC(=S)NC1=O (stereo not given)
inactive: [1] 30.6% | [2] 12.1% | [3] 24.9% | [4] 25.4% | [5] 7.35% | [6] 27.6%

O=C(Nc1ccccc1)Oc1cccc(-c2ccc(-c3ccccc3)cc2)c1
inactive: [1] 29.4% | [2] 6.5% | [3] 33.7% | [4] 18.9% | [5] 49.5% | [6] 18.2%

NNC(=O)CCSCCC(=O)NN
inactive: [1] 7.85% | [2] -17.2% | [3] 3.4% | [4] -28.9% | [5] -5.95% | [6] -0.75%

O=c1c2ccccc2c2ccccc2n1C(c1ccccc1)c1ccccc1
inactive: [1] -43% | [2] -4.9% | [3] 3.25% | [4] -12.6% | [5] -11.5% | [6] -2%

CCOCC(=O)O
inactive: [1] -15.1% | [2] -1.25% | [3] 9.15% | [4] -32.2% | [5] 39.2% | [6] -1.25%

CC1(c2ccc(Cl)cc2)NC(=O)N(CC(=O)Nc2ccccc2)C1=O (stereo not given)
inactive: [1] 7.1% | [2] 13.9% | [3] 2.65% | [4] -7.95% | [5] -12.1% | [6] 14.2%

N#Cc1ccc(CSC2=C(c3ccc(Cl)cc3)S/C(=C3\SC(SCc4ccc(C#N)cc4)=C(c4ccc(Cl)cc4)S3)S2)cc1
inactive: [1] -16.8% | [2] -15.3% | [3] -19.9% | [4] 7.7% | [5] -8.4% | [6] -25.9%

CC(C)/C(=N\[N+](C)(C)C)c1ccccc1
inactive: [1] 0.4% | [2] -22.8% | [3] -21.8% | [4] -3.05% | [5] -22.7% | [6] 5.15%

CN(C)CCC(C(=O)NCc1ccccc1)C(=O)NCc1ccccc1
inactive: [1] -6.1% | [2] -9.95% | [3] 1.3% | [4] -17.4% | [5] -2.55% | [6] -17.2%

O=C(O)CCc1ccccc1-c1ccccc1C(=O)O
inactive: [1] 4% | [2] 1.45% | [3] -2.45% | [4] 8.8% | [5] 0.35% | [6] 31.4%

CN1CCc2ccccc2C1Cc1cc(OCc2ccccc2)ccc1N (stereo not given)
inactive: [1] 36.2% | [2] 1.25% | [3] 23.6% | [4] 30.6% | [5] 14.8% | [6] 22.1%

CCOC(=O)[C@H]1Nc2ccc(Cl)cc2[C@H]2c3ccccc3O[C@H]21
inactive: [1] 4.85% | [2] -22.3% | [3] -23.1% | [4] 8.35% | [5] -19.7% | [6] -19.4%

C#Cc1c(C)c(/C=C/C(C)=C/C=C/C(C)=C/C(=O)OC)n(C)c1C
inactive: [1] 12.2% | [2] 4.7% | [3] 20.3% | [4] 10.8% | [5] 23.6% | [6] 23.4%

CCC(c1ccc(N(C)C)cc1)c1ccc(N(C)C)cc1
inactive: [1] 3.8% | [2] -48.9% | [3] 1.6% | [4] 8.35% | [5] 0.05% | [6] 4.2%
